Assay results as given in PubChem BioAssay AID1159580 (chemical genetic matrix, 2015).
Values joined by “and” are separate entries in the source; they are usually repeats but may differ in a detail not shown here. Identical values can stand only once. In all, about 5,500 compounds went through this assay and about 2,000 (36%) were called active. Another 18% or so got no clear call; they are omitted. No stated cut-off is given here; in the data, active means normalized growth mostly below about 0.91 (no sharp cut-off); inconclusive means no clear call, values can overlap the other calls; inactive means mostly above about 0.92. The list shows a part of the results.

Assay: chemical genetic growth profiling, strain panel (AID 1159580);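 further: tested at 20 µM; growth read once vehicle control cultures reached saturation at 30 °C; 1 = growth at the plate median or of vehicle wells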
Settings: S. cerevisiae deletion strains, growth OD

Measured: normalized growth

c1cncc(C2CCCCN2)c1 (configuration not stated)
inactive: locus YAL021C, strain ccr4, stronger effect = lower value 0.986 | locus YAL026C, strain drs2, stronger effect = lower value 0.999 | locus YAL030W, strain snc1, stronger effect = lower value 1 | locus YBL061C, strain skt5, stronger effect = lower value 0.995 | locus YBR009C, strain hhf1, stronger effect = lower value 0.995 | locus YBR021W, strain FUR4, stronger effect = lower value 1.02 | locus YBR023C, strain chs3, stronger effect = lower value 0.998 | locus YBR171W, strain sec66, stronger effect = lower value 0.985 | locus YBR229C, strain ROT2, stronger effect = lower value 1.02 | locus YBR231C, strain swc5, stronger effect = lower value 0.991 | locus YBR279W, strain paf1, stronger effect = lower value 0.99 | locus YCL011C, strain gbp2, stronger effect = lower value 0.997 | locus YCL016C, strain dcc1, stronger effect = lower value 0.996 | locus YCL029C, strain bik1, stronger effect = lower value 0.982 | locus YCL061C, strain MRC1, stronger effect = lower value 0.988 | locus YCL069W, strain vba3, stronger effect = lower value 0.993 | locus YCR088W, strain abp1, stronger effect = lower value 0.993 | locus YDL005C, strain med2, stronger effect = lower value 0.997 | locus YDL035C, strain GPR1, stronger effect = lower value 1.04 | locus YDL040C, strain nat1, stronger effect = lower value 0.992 | locus YDL074C, strain BRE1, stronger effect = lower value 1.01 | locus YDL101C, strain DUN1, stronger effect = lower value 1.01 | locus YDL185W, strain tfp1, stronger effect = lower value 1 | locus YDL192W, strain arf1, stronger effect = lower value 0.998 | locus YDR001C, strain nth1, stronger effect = lower value 0.991 | locus YDR069C, strain doa4, stronger effect = lower value 0.988 | locus YDR101C, strain arx1, stronger effect = lower value 0.971 | locus YDR137W, strain rgp1, stronger effect = lower value 0.996 | locus YDR159W, strain sac3, stronger effect = lower value 0.979 | locus YDR162C, strain NBP2, stronger effect = lower value 1 | locus YDR195W, strain ref2 0.98 | locus YDR297W, strain sur2, stronger effect = lower value 0.986 | locus YDR318W, strain mcm21, stronger effect = lower value 1.01 | locus YDR334W, strain swr1, stronger effect = lower value 0.99 | locus YDR335W, strain msn5, stronger effect = lower value 0.994 | locus YDR388W, stronger effect = lower value 0.996 | locus YDR392W, strain spt3, stronger effect = lower value 0.99 | locus YDR502C, strain sam2, stronger effect = lower value 0.995 | locus YEL003W, strain gim4, stronger effect = lower value 1.01 | locus YEL037C, strain rad23, stronger effect = lower value 0.999 | locus YEL061C, strain CIN8 (second series), stronger effect = lower value 0.992 | locus YEL061C, strain CIN8, stronger effect = lower value 0.999 | locus YER015W, strain faa2, stronger effect = lower value 0.997 | locus YER016W, strain bim1, stronger effect = lower value 0.995 | locus YER110C, stronger effect = lower value 0.98 | locus YER111C, strain swi4, stronger effect = lower value 0.989 | locus YER155C, strain BEM2 (second series), stronger effect = lower value 0.996 | locus YER155C, strain BEM2, stronger effect = lower value 1.01 | locus YER167W, strain BCK2, stronger effect = lower value 0.993 | locus YFR010W, strain ubp6, stronger effect = lower value 0.989 | locus YGL078C, strain dbp3, stronger effect = lower value 1 | locus YGL086W, strain mad1, stronger effect = lower value 0.978 | locus YGL167C, strain pmr1, stronger effect = lower value 0.989 | locus YGL173C, strain kem1, stronger effect = lower value 0.984 | locus YGL227W, strain vid30, stronger effect = lower value 0.983 | locus YGL240W, strain doc1, stronger effect = lower value 0.981 | locus YGL248W, strain PDE1, stronger effect = lower value 1.03 | locus YGL253W, strain hxk2, stronger effect = lower value 0.986 | locus YGR078C, strain PAC10, stronger effect = lower value 1.01 | locus YGR135W, strain pre9, stronger effect = lower value 0.999 | locus YGR252W, strain gcn5, stronger effect = lower value 0.969 | locus YHR013C, strain ard1, stronger effect = lower value 1 | locus YHR027C, strain rpn1, stronger effect = lower value 0.985 | locus YHR030C, strain SLT2, stronger effect = lower value 1.01 and 1.02 | locus YHR079C, strain IRE1 (second series), stronger effect = lower value 0.998 | locus YHR079C, strain IRE1, stronger effect = lower value 1 | locus YHR094C, strain hxt1, stronger effect = lower value 0.996 | locus YHR129C, strain ARP1, stronger effect = lower value 1 | locus YHR142W, strain chs7, stronger effect = lower value 0.985 | locus YHR200W, strain rpn10, stronger effect = lower value 0.999 | locus YIL066C, strain RNR3, stronger effect = lower value 1.01 | locus YIL073C, strain SPO22, stronger effect = lower value 0.996 | locus YIL125W, strain kgd1, stronger effect = lower value 0.986 | locus YIR030C, strain dcg1, stronger effect = lower value 0.988 | locus YJL092W, strain hpr5, stronger effect = lower value 0.995 | locus YJL095W, strain BCK1 (second series), stronger effect = lower value 1.01 | locus YJL095W, strain BCK1, stronger effect = lower value 1.05 and 0.994 | locus YJL115W, strain asf1, stronger effect = lower value 0.986 | locus YJL129C, strain trk1, stronger effect = lower value 0.999 | locus YJL134W, strain LCB3, stronger effect = lower value 1.01 | locus YJL154C, strain vps35, stronger effect = lower value 0.991 | locus YJL164C, strain tpk1, stronger effect = lower value 0.998 | locus YJL166W, strain qcr8, stronger effect = lower value 0.993 | locus YJL168C, strain set2, stronger effect = lower value 0.995 | locus YJL187C, strain SWE1 (second series), stronger effect = lower value 1.03 | locus YJL187C, strain SWE1, stronger effect = lower value 1.01 | locus YJR043C, strain POL32, stronger effect = lower value 1.02
